Records with an inconclusive call do not appear. A number with no mark means an inactive call. Active and inactive are the calls of the source. Calls follow the shape of the dose curve; as a rule, active = well fitted inhibition curve with a large enough effect in the signal ratio, with a control signal flat (not every such curve was filed as active); inconclusive = small, poorly fitted or top-dose-only effect, or effect the other way, or a change in a side signal; inactive = flat fitted curve, though single readings scatter; the % refers to the signal ratio.
Molecular target: Peroxisome proliferator-activated receptor gamma (Homo sapiens) (UniProt P37231)
Experiment: qHTS assay for small molecule antagonists of peroxisome proliferator-activated receptor gamma signaling (AID 588537)
Conditions: HEK293 PPARg-UAS-bla, beta-lactamase ratio, antagonist mode; series mostly up to 76.8 µM; activity, negative = inhibition: at the top concentration
Excerpt: NIH Chemical Genomics Center [NCGC]
U.S. Environmental Protection Agency [EPA]
National Institutes of Environmental Health Sciences [NIEHS]
National Toxicology Program [NTP]
The Peroxisome proliferator-activated receptors (PPARs) are lipid-activated transcription factors of the nuclear receptor superfamily with three distinct subtypes namely PPAR alpha, PPAR delta (also called PPAR beta) and PPAR gamma. All these subtypes heterodimerizes with Retinoid X receptor (RXR) and these heterodimers regulate transcription of various genes. PPAR-gamma (glitazone receptor) ligands have been used in the treatment of type 2 diabetes and dyslipidaemia. It is involved in the regulation of glucose and lipid metabolism. PPAR-gamma activates certain genes like Paraoxonase 1 which is responsible for hydrolyzing organophosphates. PPAR-gamma ligands may also be therapeutically important in the treatment of coronary artery disease, obesity and cancer and atherosclerosis.
NCGC Assay Protocol Summary
Using a beta-lactamase reporter-gene under control of Peroxisome Proliferator-Activated-gamma (PPAR-gamma) response element, a cell-based assay [GeneBLAzer PPAR-gamma-UAS-bla assay developed by Invitrogen] was used to measure PPAR-gamma ligands signaling. GeneBLAzer PPAR-gamma-UAS-bla-HEK293 cells were used with assay medium containing 1% charcoal/dextran treated FBS. The assay was performed in clear bottom black Greiner 1536-well plates. Library compounds were measured for their ability to inhibit the reporter gene activity. Compounds were screened in a titration series in 1536-well format. The fluorescence intensity (405 nm excitation, 460/530 nm emission) was measured using an EnVision plate reader. Data was normalized relative to Rosiglitazone control (50 nM, 100%), and DMSO only wells (basal, 0%). Concentration-response titration points for each compound were fitted to the Hill equation yielding concentrations of half-maximal inhibition (IC50) and maximal response (efficacy) values.
qHTS protocol for PPAR-gamma beta-lactamase assay in antagonist mode
[Step] [Parameter] [Value] [Description]
1. Reagent; 5 uL; 3000 cells/well
2. Incubation; 37 C for 6-6.5 hrs
4. Controls (GW9662, PPAR-gamma antagonist); 23 nL,
5. Agonist (Stimulator); 1uL; Rosiglitazone at 50 nM (final) concentration
6. Incubation; 37 C for 16 hrs
7. Detection reagent; 1 uL of CCF4-dye
8. Incubation; RT for 2 hrs
9. Detection; Fluorescence; Envision plate reader

Chain of Peroxisome proliferator-activated receptor gamma (Homo sapiens) (P37231 whole entry, looked up): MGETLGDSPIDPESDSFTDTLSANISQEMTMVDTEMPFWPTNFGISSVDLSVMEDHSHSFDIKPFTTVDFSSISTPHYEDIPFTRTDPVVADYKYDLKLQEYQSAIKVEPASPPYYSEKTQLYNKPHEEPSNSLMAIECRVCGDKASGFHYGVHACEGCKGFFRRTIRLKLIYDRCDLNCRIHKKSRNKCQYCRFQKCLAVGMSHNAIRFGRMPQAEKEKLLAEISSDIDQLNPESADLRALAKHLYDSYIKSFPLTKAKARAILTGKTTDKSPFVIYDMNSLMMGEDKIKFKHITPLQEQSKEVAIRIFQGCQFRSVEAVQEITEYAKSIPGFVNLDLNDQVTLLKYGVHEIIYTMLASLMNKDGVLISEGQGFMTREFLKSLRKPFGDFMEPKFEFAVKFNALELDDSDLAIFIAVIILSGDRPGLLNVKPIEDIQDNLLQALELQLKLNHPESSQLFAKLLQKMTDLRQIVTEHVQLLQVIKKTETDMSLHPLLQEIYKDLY

SMILES	activity, negative = inhibition [%]	Potency
CCOS(=O)(=O)OCC	-3.17	–
CCOc1nc(C(Cl)(Cl)Cl)ns1	7.54	–
Nc1cccc(Cl)c1Cl	7.25	–
CCCCC(CC)COC(=O)Cl (stereo not given)	0.222	–
CCC/C(=N\OCC)C1=C(O)CC(CC(C)SCC)CC1=O (stereo not given)	2.5	–
CCN(CC)C(=O)SCc1ccc(Cl)cc1	11.7	–
CCOP(=O)(OCC)SCSCC	8.77	–
CCOP(=S)(OCC)OC(Cl)C(Cl)(Cl)Cl (stereo not given)	1.26	–
CC(Oc1cc(Cl)c(Cl)cc1Cl)C(=O)O (stereo not given)	7.97	–
COc1cc(OC)nc(NC(=O)NS(=O)(=O)c2ncccc2C(F)(F)F)n1	2.24	–
CCSCCSP(=O)(OC)OC	3.15	–
COc1cnc(OC)n2nc(NS(=O)(=O)c3c(OCC(F)F)cccc3C(F)(F)F)nc12	1	–
C=C(C)CN(CC)c1c([N+](=O)[O-])cc(C(F)(F)F)cc1[N+](=O)[O-]	-2.47	–
CCSC(C)CC1CC(=O)C(/C(CC)=N/OC/C=C/Cl)=C(O)C1 (stereo not given)	-15.1	–
CC(C)C(C(=O)OC(C#N)c1cccc(Oc2ccccc2)c1)c1ccc(Cl)cc1 (stereo not given)	-0.128	–
Clc1ccc(C2(Cn3cncn3)CC(Br)CO2)c(Cl)c1 (stereo not given)	-0.476	–
O=c1[nH]c2ccccc2c(=O)o1	10.2	–
CCCCNC(=O)OCC#CI	0.567	–
CCN(CC)c1nc(C)cc(OP(=S)(OC)OC)n1	-3.99	–
CCOP(OCC)OCC	-4.69	–

SMILES	activity, negative = inhibition [%]	Potency
Nc1ccccc1C(=O)OCCc1ccccc1	-17.3	–
CC(Oc1cccc(Cl)c1)C(=O)O (stereo not given)	14.2	–
Nc1nc(N)nc(N)n1	9.55	–
CC(C)(C)N(NC(=O)c1ccc(Cl)cc1)C(=O)c1ccccc1	1.35	–
CCOP(=O)(OCC)SCS(=O)(=O)C(C)(C)C	-3.54	–
CCCCCCCCCCCCN(C)C	11.9	–
O=C(O)c1c(Cl)ccc2cc(Cl)cnc12	6.51	–
CC1(C)CC/C(=C\c2ccc(Cl)cc2)C1(O)Cn1cncn1 (stereo not given)	-8.27	–
Cc1cc(C)nc(NC(=O)NS(=O)(=O)c2ccccc2C(=O)OC2COC2)n1	-3.79	–
C/C(=N\NC(=O)Nc1cc(F)cc(F)c1)c1ncccc1C(=O)O	–	inactive
Clc1ccc([C@]2(Cn3cncn3)C[C@H](Br)CO2)c(Cl)c1	-5.36	–
CCOC(=O)Nc1cccc(OC(=O)Nc2ccccc2)c1	-2.6	–
O=C(O)C(F)(F)C(F)(F)C(F)(F)C(F)(F)C(F)(F)C(F)(F)C(F)(F)C(F)(F)C(F)(F)F	2.04	–
CCNP(=S)(OC)O/C(C)=C/C(=O)OC(C)C (stereo not given)	-8.77	–
Clc1ccc(-c2cc(Cl)c(Cl)cc2Cl)cc1Cl	4.92	–
CN1COCN(Cc2cnc(Cl)s2)/C1=N\[N+](=O)[O-]	1.42	–
CCOP(=O)(NC(C)C)Oc1ccc(S(C)(=O)=O)c(C)c1 (stereo not given)	5.32	–
Clc1ccc([C@@]2(Cn3cncn3)C[C@@H](Br)CO2)c(Cl)c1	-3.93	–
OC(Cn1cncn1)(c1ccc(F)cc1)c1ccccc1F (stereo not given)	-1.2	–
CN(C)P(=O)(N(C)C)N(C)C	4.77	–

Source: PubChem BioAssay (NCATS)
